Calls of active or inactive are those of the source. Rule for the calls: active = hit-call score of the fitted dose curve at least 0.9, where 1 is the maximum; inactive = score below 0.9.
What was measured:
[1] = ATG_DR4_LXR_CIS: Attagene CIS-FACTORIAL HepG2 Assay for human Liver X Receptor (LXR), DR4 submotif (AID 2282929); conditions: HepG2 Attagene DR4 cis-reporter, mRNA transcription; AC50: actives raise or lower the signal unless noted; outcome: actives raise or lower the signal unless noted
Method in brief: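 The endpoint is DR4-element-driven reporter transcripts after 24 h chemical exposure of transfected HepG2 cells. These were measured via RT-PCR and capillary electrophoresis, and gain or loss of signal was fitted relative to DMSO controls.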

[2] = ATG_AP_1_CIS: Attagene CIS-FACTORIAL HepG2 Assay for human Activator Protein 1 (AP-1) (AID 2282931); conditions: HepG2 Attagene cis-factorial AP-1 reporter mRNA; actives raise or lower the signal
Method in brief: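 Readout is reporter transcript level from endogenous transcription factor activity, quantified by RT-PCR with fluorescent primer extension and capillary electrophoresis. Transiently transfected HepG2 cells, 24 h exposure. Curves fitted both directions versus DMSO.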

[3] = ATG_AP_2_CIS: Attagene CIS-FACTORIAL HepG2 Assay for human Activator Protein 2 (AP-2) (AID 2282932); conditions: HepG2 AP-2 cis-reporter, Attagene transcription factor profiling; AC50: actives raise or lower the signal unless noted; outcome: actives raise or lower the signal unless noted
Method in brief: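 Step one: transient transfection of HepG2 with reporter transcription units. Step two: 24 h chemical exposure. Step three: RNA extraction, RT-PCR, labelled fragment analysis by capillary electrophoresis; DMSO serves as baseline.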

[4] = ATG_BRE_CIS: Attagene CIS-FACTORIAL HepG2 Assay for human Bone Morphogenetic Protein (BMP) Response Element (BRE) (AID 2282933); conditions: HepG2 BMP response element reporter, Attagene transcription factor profiling; actives raise or lower the signal
Method in brief: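 After a 24 h chemical treatment, transiently transfected HepG2 cells were lysed for RNA; reporter transcripts were quantified by fluorescent RT-PCR and capillary electrophoresis, normalised to DMSO.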

[5] = target: Retinoic acid receptor alpha (Homo sapiens) (UniProt P10276); test: ATG_DR5_RAR_CIS: Attagene CIS-FACTORIAL HepG2 Assay for human Retinoic Acid Receptor Alpha (RARE), DR5 submotif (AID 2282934); conditions: HepG2 Attagene cis-factorial RARE DR5 reporter, mRNA; actives raise or lower the signal
Method in brief: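 HepG2, transient cis-reporter transfection, 24 h exposure. mRNA readout: RT-PCR, FAM label, HpaI cut, capillary electrophoresis. DMSO baseline, gain/loss fitting.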

[6] = target: Transcription factor E2F1 (Homo sapiens) (UniProt Q01094); test: ATG_E2F_CIS: Attagene CIS-FACTORIAL HepG2 Assay for human E2F Transcription Factor 1 (AID 2282935); conditions: HepG2 Attagene cis-reporter, E2F reporter RNA transcripts; actives raise or lower the signal
Method in brief: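 Total RNA from 24 h-treated, reporter-transfected HepG2 cells undergoes DNase I treatment, oligo(dT) reverse transcription, PCR and 6-FAM primer extension before capillary electrophoresis.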

[7] = ATG_E_Box_CIS: Attagene CIS-FACTORIAL HepG2 Assay for human Enhancer Box (E-box) (AID 2282936); conditions: HepG2 E-box cis-reporter transcription, actives raise or lower the signal
Method in brief: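 DMSO served as negative control and baseline for bidirectional fitting. Human hepatoma HepG2 cells, transiently transfected with cis-reporter constructs, were dosed 24 h; reporter mRNA read by RT-PCR and capillary electrophoresis.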

[8] = ATG_M_61_CIS: Attagene CIS-FACTORIAL HepG2 Assay for M61 Transcription Factor (Internal Marker) (AID 2282937); conditions: HepG2 Attagene CIS-FACTORIAL M61 internal marker reporter; actives raise or lower the signal
Method in brief: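 Readout is reporter mRNA by RT-PCR, fluorescent primer extension and capillary electrophoresis, with gain or loss fitted relative to DMSO. Transfected HepG2 cells carrying endogenous-TF-driven cis reporters were exposed to chemicals for 24 hours.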

[9] = ATG_EGR_CIS: Attagene CIS-FACTORIAL HepG2 Assay for human Early Growth Response 1 (EGR1) (AID 2282938); conditions: HepG2 Attagene CIS-FACTORIAL EGR reporter mRNA; actives raise or lower the signal
Method in brief: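 After 24 h compound exposure, RNA from reporter-transfected HepG2 cells was reverse-transcribed, PCR-amplified, fluorescently labelled and resolved by capillary electrophoresis. EGR1 reporter transcript changes, up or down, were fitted against DMSO, reflecting endogenous transcription-factor activity.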

[10] = ATG_ERE_CIS: Attagene CIS-FACTORIAL HepG2 Assay for Estrogen Response Element (ERE) (AID 2282940); conditions: HepG2 ERE cis-reporter, Attagene RNA transcript; actives raise or lower the signal
Method in brief: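 Measuring endogenous transcription factor output, the assay doses transfected HepG2 cells for 24 hours and quantifies reporter transcripts by fluorescent RT-PCR and capillary electrophoresis, with DMSO as baseline.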

[11] = ATG_Ets_CIS: Attagene CIS-FACTORIAL HepG2 Assay for human Erythroblast Transformation Specific (ETS) (AID 2282941); conditions: HepG2 ETS cis-reporter transcription; AC50: actives raise or lower the signal unless noted; outcome: actives raise or lower the signal unless noted
Method in brief: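 Human HepG2 hepatoma cells were transiently transfected with promoter-driven reporter constructs and treated for 24 hours. Reporter transcripts were quantified by RT-PCR with fluorescent primer extension; bidirectional curve fitting used DMSO as reference.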

[12] = target: Hepatocyte nuclear factor 3-beta (Homo sapiens) (UniProt Q9Y261); test: ATG_FoxA2_CIS: Attagene CIS-FACTORIAL HepG2 Assay for human Forkhead box A2 (FOXA2) (AID 2282942); conditions: HepG2 cis-reporter transcription factor activity, 24 h; actives raise or lower the signal
Method in brief: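 Endogenous transcription factor activity is captured via cis-element-driven reporter transcripts in transfected HepG2. Total RNA taken at 24 h post-dosing; labelled RT-PCR products resolved by capillary electrophoresis. Gain or loss fitted versus DMSO.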

[13] = ATG_FoxO_CIS: Attagene CIS-FACTORIAL HepG2 Assay for human Forkhead box O (FoxO) (AID 2282943); conditions: HepG2 Attagene cis-reporter, FoxO element, mRNA; actives raise or lower the signal
Method in brief: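 Human hepatoma HepG2 cells carry transiently introduced reporter transcription units controlled by cis promoter elements. Chemical treatment lasted 24 h, and mRNA signal was compared with DMSO.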

[14] = ATG_GATA_CIS: Attagene CIS-FACTORIAL HepG2 Assay for human GATA Binding Protein (AID 2282944); conditions: HepG2 GATA cis-element reporter, Attagene multiplex mRNA; actives raise or lower the signal
Method in brief: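 Measures endogenous transcription factor-driven reporter mRNA in HepG2 cells transiently carrying cis-regulated constructs. 24 h dosing; RNA via oligo(dT) reverse transcription, PCR, HpaI digestion, capillary electrophoresis; fitted relative to DMSO.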

[15] = ATG_GLI_CIS: Attagene CIS-FACTORIAL HepG2 Assay for human Zinc Finger Protein GLI1 (AID 2282945); conditions: HepG2, Attagene cis-factorial reporter mRNA, GLI element; actives raise or lower the signal
Method in brief: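 Bidirectional curve fits relative to DMSO, using reporter mRNA levels from RT-PCR plus capillary electrophoresis. Cells were HepG2 transiently carrying cis-regulated reporter constructs, harvested 24 h after dosing.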

[16] = target: Bile acid receptor (Homo sapiens) (UniProt Q96RI1); test: ATG_IR1_CIS: Attagene CIS-FACTORIAL HepG2 Assay for human Nuclear Receptor Subfamily 1 Group H Member 4 (NR1H4), IR1 submotif (AID 2282946); conditions: IR1 reporter transcription, actives raise or lower the signal
Method in brief: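 Cells (human HepG2) carry transiently transfected cis-promoter reporter transcription units. Compounds are incubated 24 h, total RNA is reverse-transcribed and amplified, and labelled fragments are resolved by capillary electrophoresis. Curves use DMSO as baseline.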

[17] = ATG_GRE_CIS: Attagene CIS-FACTORIAL HepG2 Assay for human Glucocorticoid Response Elements (GRE) (AID 2282947); conditions: HepG2 GRE cis-reporter, Attagene multiplex mRNA; AC50: actives raise or lower the signal unless noted; outcome: actives raise or lower the signal unless noted
Method in brief: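 Assay uses human hepatoma HepG2 cells transfected with cis-promoter reporter units, exposed 24 h. mRNA from reporters detected by RT-PCR plus capillary electrophoresis; DMSO serves as negative control and baseline.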

[18] = ATG_ISRE_CIS: Attagene CIS-FACTORIAL HepG2 Assay for human Interferon Regulatory Factor 1 (IRF1) binding to an Interferon-Stimulated Response Element (ISRE) (AID 2282948); conditions: HepG2 ISRE cis-reporter (Attagene), mRNA transcription readout; actives raise or lower the signal
Method in brief: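 Cell-based cis-reporter assay; HepG2; 24 h exposure; reporter mRNA by RT-PCR plus capillary electrophoresis fluorescence; activity in either direction scored relative to DMSO.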

[19] = ATG_M_19_CIS: Attagene CIS-FACTORIAL HepG2 Assay for M19 Transcription Factor (Internal Marker) (AID 2282939); conditions: HepG2 Attagene CIS-FACTORIAL M19 internal marker reporter; actives raise or lower the signal
Method in brief: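 In this multiplexed cell assay, transiently transfected HepG2 reporter units report endogenous transcription-factor activity; after 24 hours of treatment, labelled reporter cDNA fragments are quantified by capillary electrophoresis and fitted bidirectionally against DMSO.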

Measured: AC50

Hepatocyte nuclear factor 3-beta (Homo sapiens), sequence (Q9Y261 whole entry, looked up): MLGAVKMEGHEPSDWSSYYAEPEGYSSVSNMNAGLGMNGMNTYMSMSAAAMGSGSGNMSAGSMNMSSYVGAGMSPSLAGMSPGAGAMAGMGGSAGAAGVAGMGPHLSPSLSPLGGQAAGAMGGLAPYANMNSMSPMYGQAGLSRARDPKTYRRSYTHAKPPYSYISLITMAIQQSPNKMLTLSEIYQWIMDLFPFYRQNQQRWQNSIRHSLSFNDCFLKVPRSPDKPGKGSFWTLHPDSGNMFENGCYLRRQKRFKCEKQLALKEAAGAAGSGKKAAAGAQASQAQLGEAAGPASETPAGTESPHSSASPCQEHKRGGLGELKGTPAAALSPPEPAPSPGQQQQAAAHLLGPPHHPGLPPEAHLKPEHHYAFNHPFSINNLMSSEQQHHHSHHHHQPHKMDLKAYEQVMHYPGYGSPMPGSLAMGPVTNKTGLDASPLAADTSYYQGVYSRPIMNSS
Bile acid receptor (Homo sapiens), sequence (Q96RI1 whole entry, looked up, the tested form may be a part): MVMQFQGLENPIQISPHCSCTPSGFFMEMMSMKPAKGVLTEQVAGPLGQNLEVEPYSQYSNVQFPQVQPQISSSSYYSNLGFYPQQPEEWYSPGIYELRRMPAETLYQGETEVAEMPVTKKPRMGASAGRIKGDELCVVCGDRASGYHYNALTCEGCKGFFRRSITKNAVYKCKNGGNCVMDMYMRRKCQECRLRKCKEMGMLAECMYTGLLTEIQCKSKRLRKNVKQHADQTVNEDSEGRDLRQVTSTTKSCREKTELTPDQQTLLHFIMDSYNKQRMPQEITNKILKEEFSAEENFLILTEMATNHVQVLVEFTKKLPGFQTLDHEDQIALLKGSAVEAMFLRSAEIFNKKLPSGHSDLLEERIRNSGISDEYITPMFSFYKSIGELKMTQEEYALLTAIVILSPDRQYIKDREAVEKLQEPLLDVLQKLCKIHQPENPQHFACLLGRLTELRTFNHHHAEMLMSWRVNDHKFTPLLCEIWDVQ
Retinoic acid receptor alpha (Homo sapiens), sequence (P10276 whole entry, looked up): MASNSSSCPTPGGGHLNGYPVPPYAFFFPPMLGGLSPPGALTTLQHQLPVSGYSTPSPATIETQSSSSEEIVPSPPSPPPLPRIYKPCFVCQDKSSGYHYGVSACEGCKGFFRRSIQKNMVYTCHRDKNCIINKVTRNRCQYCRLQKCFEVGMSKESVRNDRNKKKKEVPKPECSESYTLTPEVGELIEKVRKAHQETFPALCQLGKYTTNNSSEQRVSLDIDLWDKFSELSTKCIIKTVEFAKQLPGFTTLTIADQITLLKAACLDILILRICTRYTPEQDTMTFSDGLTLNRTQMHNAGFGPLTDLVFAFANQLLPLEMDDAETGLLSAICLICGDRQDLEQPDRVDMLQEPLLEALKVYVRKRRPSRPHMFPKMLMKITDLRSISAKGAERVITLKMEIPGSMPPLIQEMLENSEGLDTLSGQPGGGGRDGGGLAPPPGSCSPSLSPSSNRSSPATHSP
Transcription factor E2F1 (Homo sapiens), sequence (Q01094 whole entry, looked up): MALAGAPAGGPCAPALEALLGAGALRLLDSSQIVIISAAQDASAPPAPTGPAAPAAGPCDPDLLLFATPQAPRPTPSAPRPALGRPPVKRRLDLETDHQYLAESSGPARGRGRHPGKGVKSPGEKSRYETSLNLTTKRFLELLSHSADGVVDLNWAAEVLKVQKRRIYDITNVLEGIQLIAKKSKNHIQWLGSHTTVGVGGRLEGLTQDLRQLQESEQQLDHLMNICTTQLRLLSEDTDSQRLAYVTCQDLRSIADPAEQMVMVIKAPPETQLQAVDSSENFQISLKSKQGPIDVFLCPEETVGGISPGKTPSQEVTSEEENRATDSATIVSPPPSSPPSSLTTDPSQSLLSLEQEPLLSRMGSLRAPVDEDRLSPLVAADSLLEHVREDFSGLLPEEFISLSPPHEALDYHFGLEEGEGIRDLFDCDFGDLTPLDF

COC1=CC(=O)C[C@@H](C)[C@]12Oc1c(Cl)c(OC)cc(OC)c1C2=O
not listed: [19]
inactive: all other assays above

C=CC(C)(CCC=C(C)C)OC(C)=O (stereo unspecified)
not listed: [4]
inactive: all other assays above

Oc1cc2ccccc2cc1O
active: [2] 70.2 µM | [10] 100 µM
not listed: [3] | [6] | [12]
inactive: all other assays above

CCCCCCCCCCCC(=O)NCCCN(C)C
active: [9] 20.3 µM | [13] 20.3 µM | [14] 17.2 µM | [16] 16.4 µM | [17] 14.9 µM | [18] 16.9 µM
not listed: [4] | [19]
inactive: all other assays above

CCCCC(CC)C(=O)O (stereo unspecified)
not listed: [3] | [5] | [10] | [16] | [17]
inactive: all other assays above

NS(=O)(=O)O
not listed: [5] | [6] | [10] | [16]
inactive: all other assays above

FC(OC(F)(F)C(F)(F)C(F)(F)F)C(F)(F)F (stereo unspecified)
not listed: [19]
inactive: all other assays above

OCC(CO)(CBr)CBr
not listed: [6] | [10] | [14]
inactive: all other assays above

CCOC(C)=O
not listed: [4] | [12] | [14] | [16]
inactive: all other assays above

CC1=CC(=O)c2ccccc2C1=O
active: [7] 6.91 µM
not listed: [3] | [6] | [14] | [19]
inactive: all other assays above

NCCN
not listed: [3] | [4] | [12] | [16] | [17]
inactive: all other assays above

CN(Cc1cnc2nc(N)nc(N)c2n1)c1ccc(C(=O)N[C@@H](CCC(=O)O)C(=O)O)cc1
not listed: [6] | [17]
inactive: all other assays above

CC(C)[C@@H]1CC[C@@H](C)C[C@H]1O
not listed: [10] | [17]
inactive: all other assays above

CN(C)CCOC(c1ccccc1)c1ccccc1
active: [1] 150 µM | [7] 60.6 µM | [18] 100 µM
not listed: [4] | [6] | [16]
inactive: all other assays above

O=C(c1ccccc1)c1ccccc1
not listed: [10] | [14] | [16]
inactive: all other assays above

O=C1NS(=O)(=O)c2ccccc21
not listed: [4] | [10] | [12] | [16] | [17]
inactive: all other assays above

From PubChem BioAssay (EPA / NIEHS)
